STAT3 binder – binds human STAT3 on microarray; P40763; Small molecule microarray, His-STAT3 binding, anti-His fluorescence; calls only; hit rate 0.2% among 17,000; AID 624138;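 active = compounds whose four printed spots each show fluorescence over background unusually high for their array block, chance value under 7%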
Target sequence (P40763 whole entry, looked up): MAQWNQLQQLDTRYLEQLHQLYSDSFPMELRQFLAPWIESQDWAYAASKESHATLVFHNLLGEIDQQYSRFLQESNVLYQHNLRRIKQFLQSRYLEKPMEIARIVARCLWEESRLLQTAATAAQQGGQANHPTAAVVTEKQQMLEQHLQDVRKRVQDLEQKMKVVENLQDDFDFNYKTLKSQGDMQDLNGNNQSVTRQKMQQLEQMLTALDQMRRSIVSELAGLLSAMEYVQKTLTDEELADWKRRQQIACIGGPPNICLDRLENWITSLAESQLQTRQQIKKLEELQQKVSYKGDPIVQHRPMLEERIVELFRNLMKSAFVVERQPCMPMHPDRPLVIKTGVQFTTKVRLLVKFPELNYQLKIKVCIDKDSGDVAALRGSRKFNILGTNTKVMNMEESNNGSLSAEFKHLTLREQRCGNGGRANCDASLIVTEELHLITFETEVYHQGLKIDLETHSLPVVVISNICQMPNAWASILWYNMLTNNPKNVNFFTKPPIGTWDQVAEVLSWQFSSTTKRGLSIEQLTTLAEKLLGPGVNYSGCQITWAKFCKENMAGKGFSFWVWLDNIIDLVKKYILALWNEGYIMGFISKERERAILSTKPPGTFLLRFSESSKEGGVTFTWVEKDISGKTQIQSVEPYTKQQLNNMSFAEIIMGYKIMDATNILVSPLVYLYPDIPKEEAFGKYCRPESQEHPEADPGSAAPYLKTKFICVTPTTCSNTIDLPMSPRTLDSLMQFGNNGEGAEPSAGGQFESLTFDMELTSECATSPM
NFkB SMM – binds human NF-kappa-B p105 on microarray | P19838 | hit rate 1.3% among 17,000 | AID 624139 | Small molecule microarray, anti-His fluorescence binding | calls only;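 active = spot fluorescence over background significantly raised, with a chance value under 7% in all four replicate spots of the compound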;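 note: probe protein is his-tagged human p50 processed subunit at 1 µg/ml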
p53 mut binder – mutant p53 (human) binding; small molecule microarray binding, anti-GST fluorescence; hit rate 0.4% among 17,000; AID 624136; calls only;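 active = compounds whose four printed spots each glow above background more than chance allows, each with a p-value under 7%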
c-Myc SMM – binds human c-Myc on microarray; P01106; small molecule microarray, His-c-Myc binding, anti-His fluorescence; calls only; hit rate 1.5% among 17,000;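 active = spot fluorescence over background with P-value below 7% in all four replicate spots, showing protein binding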
p53 PUMA act – restores mutant p53 pathway signaling in SW480 cells; activation, % at 9.98 µM; AID 624151; hit rate 1.5% among 28,000; SW480 PUMA-promoter luciferase, p53 mutant reactivation; in the data active = activation above about 52%
Hits are given with their value; . = inactive; / = no result given; + = active, no number. Hits are enriched below; roughly 2.6% of the tested compounds scored in any of these assays.

SMILES	STAT3 binder	NFkB SMM	p53 mut binder	c-Myc SMM	p53 PUMA act
O=C1O[C@@H](c2ccccc2)[C@@H](c2ccccc2)N2[C@@H](c3ccc(O)cc3)[C@]3(C(=O)Nc4ccc(C#CC5(O)CCCCCC5)cc43)[C@@H](C(=O)N3CCCCCCC3)[C@H]12	+	.	.	.	/
C[C@@H]1CCCCO[C@@H](CN(C)C(=O)CCC(F)(F)F)[C@H](C)CN([C@@H](C)CO)C(=O)c2cc(NC(=O)Cc3ccccc3)ccc2O1	.	.	.	.	.
C[C@@H]1CN([C@H](C)CO)C(=O)Cc2cc(NC(=O)Nc3cccc4ccccc34)ccc2O[C@@H]1CN(C)C(=O)Nc1cccc2ccccc12	.	+	.	+	.
Cc1ccnc(SCC(=O)Nc2cccc(Cl)c2)n1	/	/	/	/	.
Cc1sc(NC(=O)c2cnccn2)c(C(N)=O)c1-c1ccccc1	/	/	/	/	99
COc1ccc(-c2cc(=O)c3c(O)c(OC)c(O)c(OC)c3o2)cc1	.	.	.	.	58
COc1cc(OC)c2ccc(=O)oc2c1CC(O)C(C)(C)O (stereo not drawn)	.	.	.	.	.
C[C@@H]1CCCCO[C@@H](CN(C)C(=O)C2CCCCC2)[C@H](C)CN([C@H](C)CO)C(=O)c2cc(NS(=O)(=O)c3cccs3)ccc2O1	.	.	.	.	.
CN(CCO)S(=O)(=O)c1cccc(C(=O)O)c1	.	.	.	.	.
Cc1nnc(SCc2nc(N)nc(Nc3ccc4ccccc4c3)n2)s1	/	/	/	/	97
O=C(Nc1ccccc1)N[C@H](Cc1ccccc1)Cn1cc(CN2C(=O)COC[C@H]2c2ccccc2)nn1	.	.	+	.	/
Cc1ccc2nc(-c3ccc(NC(=O)CSc4nnc(C)s4)cc3)sc2c1	/	/	/	/	.
CCc1cccc(NC(=O)CSc2c(C)n[nH]c2C)c1	/	/	/	/	.
Cc1ccnc(SCC(=O)Nc2ccc(Cl)cc2Cl)n1	/	/	/	/	52
O=C(COc1ccc(C2CCCCC2)cc1)Nc1cccc2ncccc12	/	/	/	/	.
C[C@@H]1CN([C@@H](C)CO)C(=O)c2cc(NC(=O)Nc3cccc4ccccc34)ccc2O[C@@H](C)CCCCO[C@@H]1CN(C)C	.	.	.	.	.
O=c1c(-c2ccc(O)cc2)coc2cc(OC3OC(CO)C(O)C(O)C3O)cc(O)c12 (stereo not drawn)	.	.	.	.	90
O=C(CSc1ncccn1)Nc1ccc(Cl)cc1Cl	.	.	.	.	134
CC(C)C[C@H](NC(=O)[C@@H](O)[C@H](N)Cc1ccccc1)C(=O)O	/	/	/	/	.
COc1ccc(C#Cc2ccc3c(c2)[C@]2(C(=O)N3)[C@H](c3ccc(O)cc3)N3[C@H](c4ccccc4)[C@H](c4ccccc4)OC(=O)[C@H]3[C@@H]2C(=O)N2CCCCCCC2)cc1	+	.	+	.	/
COC(=O)c1cn(CCCNC(=O)[C@H](Cc2ccccc2)NS(=O)(=O)c2ccc(C)cc2)nn1	.	.	.	.	/
CN(CC(=O)Nc1cc(C(F)(F)F)ccc1Cl)S(=O)(=O)c1ccc2ccccc2c1	/	/	/	/	.
c1ccc(-c2noc(COc3cccc4ccccc34)n2)nc1	/	/	/	/	87
CS(=O)(=O)N(CC(=O)Nc1ccccc1Br)c1cc(Cl)c(Cl)cc1Cl	/	/	/	/	.
Cc1noc(C)c1S(=O)(=O)N(C)C[C@@H]1OCCCC[C@H](C)Oc2ccc(NC(=O)NC(C)C)cc2C(=O)N([C@H](C)CO)C[C@H]1C	.	+	.	+	.
SMILES	STAT3 binder	NFkB SMM	p53 mut binder	c-Myc SMM	p53 PUMA act
C[C@@H]1CCCCO[C@@H](CN(C)C(=O)CCC(F)(F)F)[C@H](C)CN([C@@H](C)CO)C(=O)c2cc(NC(=O)CCC(F)(F)F)ccc2O1	.	+	.	+	.
Cc1ccc(S(=O)(=O)N[C@H](C(=O)NCCn2cc(CN3C(=O)COC[C@H]3c3ccccc3)nn2)C(C)C)cc1	.	.	+	.	/
Cc1cc(OCc2nc3ccccc3s2)ccc1NC(=O)Nc1cccc(Cl)c1	/	/	/	/	.
CC(=O)c1ccc(N2CCOCC2)cc1O	.	.	.	.	/
CC(C)NC(=O)Nc1ccc2c(c1)C(=O)N([C@H](C)CO)C[C@H](C)[C@H](CN(C)S(=O)(=O)c1ccccc1)OCCCC[C@@H](C)O2	.	.	.	.	.
C=CCOC(=O)[C@@H]1[C@H]2C(=O)O[C@H](c3ccccc3)[C@H](c3ccccc3)N2[C@H](c2ccc(OCCOC(=O)[C@@H]3C[C@@H]4C(=O)N5CCC[C@H]5C(=O)N4[C@@H]3c3ccc(O)cc3)cc2)[C@@]12C(=O)Nc1ccc(I)cc12	.	.	.	.	/
C[C@@H]1O[C@@H](O[C@H]2[C@H](O[C@H]3CC[C@@]4(C)C(CC[C@]5(C)C4CC=C4C6CC(C)(C)CC[C@]6(C(=O)O[C@@H]6O[C@H](CO[C@@H]7O[C@H](CO)[C@@H](O[C@@H]8O[C@@H](C)[C@H](O)[C@@H](O)[C@H]8O)[C@H](O)[C@H]7O)[C@@H](O)[C@H](O)[C@H]6O)CC[C@]45C)[C@]3(C)CO)OC[C@H](O)[C@@H]2O)[C@H](O)[C@H](O)[C@H]1O (stereo partly drawn)	.	.	.	.	.
C[C@@H]1CN([C@@H](C)CO)C(=O)c2cc(NC(=O)Nc3ccc4c(c3)OCO4)ccc2O[C@@H]1CN(C)CC1CCCCC1	.	.	.	.	.
c1cnc(SCCCCOc2ccc3c(c2)CCC3)nc1	/	/	/	/	71
CNC[C@@H]1Oc2ncc(C#Cc3ccccc3)cc2C(=O)N([C@H](C)CO)C[C@@H]1C	.	+	.	+	.
C[C@H](CO)N1C[C@H](C)[C@@H](CN(C)CC2CCCCC2)Oc2ccc(NC(=O)Nc3ccc4c(c3)OCO4)cc2C1=O	.	+	+	+	.
C[C@@H]1CN([C@H](C)CO)C(=O)Cc2cc(NC(=O)Nc3ccc(C(F)(F)F)cc3)ccc2O[C@@H]1CN(C)Cc1ccncc1	.	+	.	+	.
Cc1cc([N+](=O)[O-])nn1CC(=O)Nc1cc(Cl)cc(Cl)c1	/	/	/	/	.
Cc1cc(C)c(NC(=O)CSc2nc3ccc(NC(=O)c4ccccc4C)cc3s2)c(C)c1	/	/	/	/	.
Cc1ccc2c(c1)c1nc3ccccc3nc1n2CCN1CCOCC1	.	.	.	+	.
Nc1nnc(SCC(=O)Nc2ccccc2Br)s1	/	/	/	/	.
CC(C)CC(NC(=O)OCC1c2ccccc2-c2ccccc21)C(=O)O (stereo not drawn)	.	.	.	.	64
Cn1ccnc1SCC(=O)N1c2ccccc2C(C)(c2ccc(Cl)cc2)CC1(C)C (stereo not drawn)	/	/	/	/	.
CC(CC(C)O[C@@H]1O[C@H](CO)[C@@H](O)[C@H](O)[C@H]1O)OC(=O)/C=C/c1ccc(O)cc1 (stereo partly drawn)	.	.	.	.	.
C=CCOC(=O)[C@H]1[C@@H]2C(=O)O[C@@H](c3ccccc3)[C@@H](c3ccccc3)N2[C@@H](c2ccc(OCCOC(=O)[C@@H]3C[C@@H]4C(=O)N[C@@H](Cc5ccccc5)C(=O)N4[C@@H]3c3cccc(OCCO)c3)cc2)[C@]12C(=O)Nc1ccccc12	.	+	.	.	/
C[C@@H]1CCCCO[C@H](CN(C)C(=O)C2CCCCC2)[C@H](C)CN([C@@H](C)CO)C(=O)c2cc(NS(=O)(=O)c3cccs3)ccc2O1	+	.	.	.	.
Cc1ccc(N(CC(N)=O)S(=O)(=O)c2ccc(Cl)cc2)cc1	/	/	/	/	.
C[C@@H]1CN([C@@H](C)CO)C(=O)c2cc(NC(=O)NC3CCCCC3)ccc2O[C@H]1CN(C)C(=O)NC1CCCCC1	.	.	.	+	.
Cc1ccn2cc(-c3cccc(NS(=O)(=O)c4cccc([N+](=O)[O-])c4)c3)nc2c1	/	/	/	/	170
Cc1ccccc1OC(C)c1nc(-c2ccccn2)no1 (stereo not drawn)	/	/	/	/	116
